PubChem BioAssay
Calls of active or inactive are those of the source.

What was measured:
[1] = binders of probe aFSTL3 on microarray, primary screen, stem cell growth factor project, biochemical, small-molecule microarray, fluorescence 635/667 (AID 1064); conditions: higher = more signal;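 note: measures binding of the biotinylated anti-FSTL3 antibody to printed compounds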
[2] = binders from COS7 lysate, DM2A8 probe, primary screen, torsin A project, cell lysate, small-molecule microarray, fluorescence 635/667 (AID 1065); conditions: higher = more signal, COS7 lysate expressing mutant human TOR1A
[3] = binders of probe aFGF2 on microarray, primary screen, stem cell growth factor project, biochemical, small-molecule microarray, fluorescence 635/667 (AID 1067); conditions: higher = more signal;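 note: measures binding of biotinylated aFGF2 protein to printed compounds on slides; z-score merges feature fluorescence and signal-to-noise across triplicate slides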
[4] = binders of probe aFGF10 on microarray, primary screen, stem cell growth factor project, biochemical, small-molecule microarray, fluorescence 635/667 (AID 1071); conditions: higher = more signal;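 note: score merges 667 nm spot intensity and signal to noise from triplicate slides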
[5] = target: Neurogenic locus notch homolog protein 2 (Homo sapiens) (UniProt Q04721); assay: Notch2 binders on small-molecule microarrays, primary screen, biochemical, small-molecule microarray, 635 nm fluorescence, stem cell growth factors (AID 1073); conditions: Notch2 binding, higher = more signal
Chain of Neurogenic locus notch homolog protein 2 (Homo sapiens) (Q04721 whole entry, looked up, canonical isoform): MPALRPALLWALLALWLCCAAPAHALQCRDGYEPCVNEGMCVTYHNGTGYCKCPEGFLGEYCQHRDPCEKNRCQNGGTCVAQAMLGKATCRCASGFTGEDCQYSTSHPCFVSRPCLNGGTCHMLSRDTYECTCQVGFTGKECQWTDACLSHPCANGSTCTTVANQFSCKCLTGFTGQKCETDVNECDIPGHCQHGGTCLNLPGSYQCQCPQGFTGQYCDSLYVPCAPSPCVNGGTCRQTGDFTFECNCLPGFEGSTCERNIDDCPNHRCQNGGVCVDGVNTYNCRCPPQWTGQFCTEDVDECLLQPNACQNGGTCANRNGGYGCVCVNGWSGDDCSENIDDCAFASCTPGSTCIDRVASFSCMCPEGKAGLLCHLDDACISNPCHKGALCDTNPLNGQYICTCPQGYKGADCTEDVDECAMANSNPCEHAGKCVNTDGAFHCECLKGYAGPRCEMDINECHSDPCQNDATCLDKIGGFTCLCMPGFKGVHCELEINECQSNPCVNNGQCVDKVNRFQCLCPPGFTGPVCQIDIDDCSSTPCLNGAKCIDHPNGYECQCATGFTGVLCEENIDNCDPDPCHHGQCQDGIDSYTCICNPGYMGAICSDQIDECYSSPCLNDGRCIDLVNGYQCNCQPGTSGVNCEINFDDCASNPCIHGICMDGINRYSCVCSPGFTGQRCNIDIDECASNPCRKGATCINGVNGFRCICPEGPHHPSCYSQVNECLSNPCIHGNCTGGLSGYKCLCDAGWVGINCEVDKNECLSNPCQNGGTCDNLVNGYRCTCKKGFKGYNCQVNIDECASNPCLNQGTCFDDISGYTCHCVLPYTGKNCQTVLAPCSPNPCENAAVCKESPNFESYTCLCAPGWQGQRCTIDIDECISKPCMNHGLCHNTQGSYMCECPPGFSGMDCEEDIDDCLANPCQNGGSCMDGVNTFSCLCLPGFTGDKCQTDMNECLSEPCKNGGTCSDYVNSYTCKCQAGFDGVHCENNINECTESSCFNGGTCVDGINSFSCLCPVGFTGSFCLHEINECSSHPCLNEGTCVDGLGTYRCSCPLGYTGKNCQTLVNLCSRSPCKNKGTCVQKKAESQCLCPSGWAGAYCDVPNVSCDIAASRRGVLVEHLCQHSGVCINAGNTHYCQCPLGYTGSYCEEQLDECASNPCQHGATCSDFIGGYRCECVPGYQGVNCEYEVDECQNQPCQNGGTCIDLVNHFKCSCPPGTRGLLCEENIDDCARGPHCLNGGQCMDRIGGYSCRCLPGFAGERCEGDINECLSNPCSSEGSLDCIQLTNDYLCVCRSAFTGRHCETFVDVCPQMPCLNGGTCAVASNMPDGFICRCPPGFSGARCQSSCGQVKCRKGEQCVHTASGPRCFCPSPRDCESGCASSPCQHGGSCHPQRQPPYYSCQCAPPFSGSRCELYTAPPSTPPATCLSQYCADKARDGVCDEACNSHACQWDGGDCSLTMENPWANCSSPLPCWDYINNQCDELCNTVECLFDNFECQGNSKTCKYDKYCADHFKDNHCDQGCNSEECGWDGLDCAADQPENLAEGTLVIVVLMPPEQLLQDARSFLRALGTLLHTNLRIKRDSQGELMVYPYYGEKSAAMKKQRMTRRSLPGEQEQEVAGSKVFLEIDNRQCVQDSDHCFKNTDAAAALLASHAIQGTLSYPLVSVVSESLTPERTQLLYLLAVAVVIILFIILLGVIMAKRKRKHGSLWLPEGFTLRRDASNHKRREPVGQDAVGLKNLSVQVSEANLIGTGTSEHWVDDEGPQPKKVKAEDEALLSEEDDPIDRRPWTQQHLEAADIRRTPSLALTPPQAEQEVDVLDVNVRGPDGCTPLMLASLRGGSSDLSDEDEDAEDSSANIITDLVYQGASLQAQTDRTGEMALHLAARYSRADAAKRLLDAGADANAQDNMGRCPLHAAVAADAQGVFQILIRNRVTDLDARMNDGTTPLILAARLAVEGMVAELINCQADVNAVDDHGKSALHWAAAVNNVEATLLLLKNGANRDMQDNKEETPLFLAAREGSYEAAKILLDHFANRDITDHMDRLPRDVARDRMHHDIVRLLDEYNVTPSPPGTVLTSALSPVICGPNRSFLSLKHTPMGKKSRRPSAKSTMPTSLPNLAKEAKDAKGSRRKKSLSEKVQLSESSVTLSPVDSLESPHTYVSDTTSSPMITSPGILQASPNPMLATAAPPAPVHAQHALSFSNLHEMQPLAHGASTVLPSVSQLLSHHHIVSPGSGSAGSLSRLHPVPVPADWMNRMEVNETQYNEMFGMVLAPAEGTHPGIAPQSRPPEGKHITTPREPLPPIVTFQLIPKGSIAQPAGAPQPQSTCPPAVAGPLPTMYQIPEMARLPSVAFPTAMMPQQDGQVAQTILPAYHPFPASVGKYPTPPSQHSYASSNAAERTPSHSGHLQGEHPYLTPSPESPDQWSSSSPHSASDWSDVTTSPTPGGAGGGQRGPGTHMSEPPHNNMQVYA

[6] = target: Pro-neuregulin-1, membrane-bound isoform (Homo sapiens) (UniProt Q02297); assay: NRG1 binders on small-molecule microarrays, primary screen, psychiatric disease protein project, biochemical, small-molecule microarray, fluorescence 635/667 (AID 1075); conditions: NRG1 binding, 635 nm fluorescence, higher = more signal;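 note: score combines 667 nm spot fluorescence with signal to noise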
Chain of Pro-neuregulin-1, membrane-bound isoform (Homo sapiens) (Q02297 whole entry, looked up, the tested form may be a part, canonical isoform): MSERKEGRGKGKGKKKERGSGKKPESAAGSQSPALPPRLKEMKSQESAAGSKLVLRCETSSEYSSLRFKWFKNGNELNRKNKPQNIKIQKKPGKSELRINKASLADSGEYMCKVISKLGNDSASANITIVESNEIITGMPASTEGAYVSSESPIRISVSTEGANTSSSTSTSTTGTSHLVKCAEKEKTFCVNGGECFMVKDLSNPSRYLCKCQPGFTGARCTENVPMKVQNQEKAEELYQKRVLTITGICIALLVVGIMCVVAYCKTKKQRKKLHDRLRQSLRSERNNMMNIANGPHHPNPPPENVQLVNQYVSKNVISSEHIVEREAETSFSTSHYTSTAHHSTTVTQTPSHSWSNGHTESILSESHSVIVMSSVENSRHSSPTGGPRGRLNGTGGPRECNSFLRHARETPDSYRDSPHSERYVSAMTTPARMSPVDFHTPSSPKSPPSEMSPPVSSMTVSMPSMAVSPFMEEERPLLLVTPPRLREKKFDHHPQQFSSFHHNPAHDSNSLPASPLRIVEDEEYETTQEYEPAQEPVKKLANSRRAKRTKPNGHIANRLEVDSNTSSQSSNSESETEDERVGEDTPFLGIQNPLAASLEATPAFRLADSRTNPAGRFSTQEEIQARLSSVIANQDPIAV

[7] = test system: Neuregulin-1 EGF-like domain; assay: binders of neuregulin-1 EGF-like domain, primary screen, biochemical, small-molecule microarray, 635 nm fluorescence (AID 1081); conditions: small-molecule microarray binding, higher = more signal;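 note: binding of the protein to compounds printed on small-molecule microarray slides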
[8] = FRG1 promoter luciferase signal modulators, primary screen, FRG1 inhibition for FSHD, cell-based, C2C12 myotubes, firefly/Renilla luciferase, luminescence (AID 1084); conditions: higher = more signal, called active from +8 up or from −8 down
[9] = binders of probe aFST on microarray, primary screen, stem cell growth factor project, biochemical, small-molecule microarray, fluorescence 635/667 (AID 1086); conditions: higher = more signal;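 note: score merges 667 nm fluorescence with signal-to-noise of each printed compound spot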
[10] = binders of probe aHhip on microarray, primary screen, stem cell growth factor project, biochemical, small-molecule microarray, fluorescence 635/667 (AID 1087); conditions: higher = more signal;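 note: score merges spot fluorescence at 667nm with spot signal to noise ratio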
[11] = test system: PRMT1 (protein arginine N-methyltransferase 1); assay: PRMT1 binders on small-molecule microarrays, primary screen, biochemical, small-molecule microarray, 635 nm fluorescence (AID 1088); conditions: small-molecule microarray binding, higher = more signal;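 note: binding of Prmt1 protein to compounds spotted on small-molecule microarray slides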
[12] = yeast growth modulation, basal conditions, primary screen, YJM789 clinical isolate, OD600, 24 h (AID 1089);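 note: growth of clinical yeast isolate S. cerevisiae YJM 789 seeded 1000 cells per well; test concentration not given here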; conditions: S. cerevisiae YJM789 growth, higher = more signal, called active from +8 up or from −8 down
[13] = fission yeast growth modulation, primary screen, strain 972, OD600, 24 h, no modulator (AID 1090);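 note: basal condition with compound alone and no growth modifier present; test concentration not given here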; conditions: S. pombe 972 growth, higher = more signal, called active from +8 up or from −8 down
[14] = S. cerevisiae growth modulation with rapamycin, primary screen, strain BY4716, OD600, 96 h (AID 1091); conditions: higher = more signal, called active from +8 up or from −8 down; note: test concentration not given here
[15] = target: Torsin-1A-interacting protein 2 (Homo sapiens) (UniProt Q8NFQ8); assay: LULL1 binders on small-molecule microarray, primary screen, cell lysate, human LULL1 lysate, 635/667 nm fluorescence (AID 1092); conditions: hLULL1 lysate binding, 635 nm fluorescence, higher = more signal;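 note: probe is lysate of COS7 cells overexpressing human LULL1; score merges per-feature 667 nm fluorescence with signal-to-noise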
Chain of Torsin-1A-interacting protein 2 (Homo sapiens) (Q8NFQ8 whole entry, looked up): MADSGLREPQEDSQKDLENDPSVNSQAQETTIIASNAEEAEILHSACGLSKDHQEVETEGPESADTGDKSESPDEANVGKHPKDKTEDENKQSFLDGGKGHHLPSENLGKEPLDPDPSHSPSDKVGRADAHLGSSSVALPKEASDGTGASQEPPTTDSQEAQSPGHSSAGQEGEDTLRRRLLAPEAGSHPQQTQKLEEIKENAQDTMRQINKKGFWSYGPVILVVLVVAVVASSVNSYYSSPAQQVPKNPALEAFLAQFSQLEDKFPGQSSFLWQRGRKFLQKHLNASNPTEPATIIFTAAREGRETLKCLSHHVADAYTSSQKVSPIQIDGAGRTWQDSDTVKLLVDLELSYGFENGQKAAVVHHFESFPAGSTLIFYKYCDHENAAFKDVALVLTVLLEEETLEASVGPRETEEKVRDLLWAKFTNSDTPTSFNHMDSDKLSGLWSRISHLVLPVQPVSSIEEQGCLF

[16] = E. coli growth modulation, two-sided OD650, primary screen, E. coli filamentation project, strain DRC41, 24 h (AID 1093); conditions: OD650, 24 h, higher = more signal, called active from +8 up or from −8 down;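 note: MC1000 strain lacking acrAB efflux and sulA so SOS filamentation is blocked; test concentration not given here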
[17] = small-molecule microarray binders of probe aLefty2, primary screen, biochemical, biotinylated probe, 635/667 nm fluorescence (AID 1094); conditions: higher = more signal;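 note: score merges spot fluorescence near 667 nm with spot signal-to-noise ratio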
[18] = test system: Noggin (protein binding on small-molecule microarray); assay: Noggin binders on small-molecule microarray, primary screen, biochemical, 635/667 nm fluorescence (AID 1095); conditions: 635 nm fluorescence, higher = more signal;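 note: score merges 667 nm feature fluorescence with signal to noise over triplicate slides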
[19] = target: Neurogenic locus notch homolog protein 3 (Homo sapiens) (UniProt Q9UM47); assay: NOTCH3 binders on small-molecule microarray, primary screen, biochemical, 635/667 nm fluorescence (AID 1096); conditions: NOTCH3 binding, 635 nm fluorescence, higher = more signal
[20] = small-molecule microarray binders of probe aEGFR, primary screen, biochemical, biotinylated probe, 635/667 nm fluorescence (AID 1097); conditions: higher = more signal;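 note: probe is a biotinylated anti-EGFR antibody binding compounds printed on slides; score combines fluorescence near 667 nm and signal to noise of each spot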

SMILES	composite z-score [1]	composite z-score [2]	composite z-score [3]	composite z-score [4]	composite z-score [5]	composite z-score [6]	composite z-score [7]	z-score [8]	composite z-score [9]	composite z-score [10]	composite z-score [11]	z-score [12]	z-score [13]	z-score [14]	composite z-score [15]	z-score [16]	composite z-score [17]	composite z-score [18]	composite z-score [19]	composite z-score [20]
CCCCC(=C=CC[C@@H](O)c1ccccc1OCCO)CCO	-0.347	0.163	-0.0367	0.352	-0.333	0.991	0.479	0.0128 (inactive)	0.0797	-0.236	-0.144	0.598 (inactive)	-0.424 (inactive)	-0.374 (inactive)	1.06	0.205 (inactive)	-0.192	0.201	-0.0525	-0.199
O=C1O[C@H](c2ccccc2)[C@H](c2ccccc2)N2[C@H]1[C@@H](C(=O)O)[C@]1(C(=O)Nc3ccc(C#CCCO)cc31)[C@H]2c1ccc(O)cc1	1.32	0.502	0.0248	-0.0925	-0.665	0.957	0.708	0.482 (inactive)	0.481	0.437	-0.685	0.396 (inactive)	-0.228 (inactive)	0.385 (inactive)	0.782	1.57 (inactive)	0.541	-0.228	-0.557	0.186
C=CCN1C(=O)[C@@]2(O[C@@H](CCO)[C@H]([Si](C)(C)c3ccc(OC)cc3)[C@H]2C)c2cc(NC(=O)c3ccc(OC)cc3)ccc21	-0.114	0.612	-0.0739	-0.0379	0.454	0.213	0.949	-0.797 (inactive)	0.171	-0.0003	1.54	0.411 (inactive)	-2.29 (inactive)	1.02 (inactive)	0.821	0.702 (inactive)	-0.0977	1.37	0.861	-0.159
CC(C)(C)OC(=O)CC[C@]12N=C(c3ccc(OCCCO)cc3)O[C@H]1c1ccccc1N(CCS(=O)(=O)c1ccccc1)C2=O	0.144	0.433	-0.0024	0.137	1.42	0.882	1.26	0.281 (inactive)	0.682	0.0139	1.55	1.03 (inactive)	1.65 (inactive)	0.246 (inactive)	3.17	0.522 (inactive)	0.101	0.905	1.1	0.0288
C=CCC(OC(C)=O)[C@@H]1[C@@H](N(Cc2ccc(-c3cccc(C(F)(F)F)c3)o2)C(=O)Cc2ccc(F)cc2)c2cc(OCCCO)ccc2N1C(=O)Cc1ccc(OC)cc1 (stereo not given in full)	-0.0361	-0.162	-0.0971	0.318	-0.944	-0.14	-0.751	-0.373 (inactive)	-0.26	-0.164	-2.39	-0.973 (inactive)	0.0138 (inactive)	-0.982 (inactive)	-2.02	-0.0261 (inactive)	0.454	-0.137	-1.08	-0.195
C=CCN(Cc1ccccc1)C(=O)C(c1cccs1)N(CCOCCO)C(=O)/C=C\C(=O)O (stereo not given)	0.713	-1.43	-0.203	-0.873	-1.04	-0.353	-0.421	0.919 (inactive)	-1.59	-0.341	-0.785	-2.16 (inactive)	0.0374 (inactive)	-1.01 (inactive)	1.2	2.25 (inactive)	-0.0555	-2.41	-1.7	-0.329
C=C(C)C1C(=C)CN([C@H](CO)c2ccccc2)C1=O (stereo not given in full)	0.172	-0.605	-0.132	-0.205	-0.725	-0.461	-0.708	0.0392 (inactive)	-0.0839	-0.0296	0.0584	-0.329 (inactive)	-0.635 (inactive)	-1.97 (inactive)	1.62	-0.233 (inactive)	-0.0757	0.245	0.0316	-0.18
O=C(NCc1ccccc1)[C@@]1(Cc2ccccc2)N=C(c2ccc(OCCCO)cc2)O[C@H]1c1ccccc1	0.398	1.92	0.0557	0.177	1.56	1.76	1.05	-2.23 (inactive)	1.07	-0.201	0.982	0.46 (inactive)	-0.666 (inactive)	23.2 (active)	3.39	0.842 (inactive)	0.126	-0.595	0.642	0.0357
COC(=O)[C@@]1(Cc2ccc(F)cc2)[C@H]2c3cc(C(=O)N(C)C)n(CC4CC4)c3C[C@H]2CN1C(=O)c1ccccc1	2.43	1.04	0.833	1.27	1.58	1.6	1.26	-0.115 (inactive)	2.76	0.741	1.45	0.712 (inactive)	0.877 (inactive)	2.49 (inactive)	3.57	-0.334 (inactive)	1.41	0.506	1.06	0.973
